Marburg entry inh = Marburg virus entry inhibition; Marburg virus pseudotyped entry inhibition, cell reporter; Potency, µM (highest dose often 37.8 µM), without a hit: at the top dose activity change, negative = inhibition, hits mostly inhibitors; 1.8% of 300,000 active; calls by dose curve; tested in HEK293 cells; note: potency is the fitted concentration of half-maximal effect; % is set by controls: 0 for no effect and ±100 for the full control effect
Pf growth 48h = P. falciparum growth inhibition at 48 hours (one generation) | Potency, µM (titrated, usually from 28.7 µM), without a hit: at the top dose activity change, negative = inhibition, hits mostly inhibitors | AID 504832 | 5.9% of 310,000 active | P. falciparum luciferase growth in erythrocytes, 48 h; note: potency is the fitted concentration of half-maximal effect; % is set by controls: 0 for no effect and ±100 for the full control effect
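A one-generation exposure of luciferase-tagged malaria parasites in RPMI 1640/Albumax erythrocyte culture, 37 C and 5% CO2. Inhibition is inferred from decreased luminescence after adding detection reagent.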
Lassa entry inh = inhibitors of Lassa virus binding or cell entry; Potency, µM (top dose mostly 37.9 µM), for the others: at the highest dose activity change, negative = inhibition, actives largely listed as inhibitors; 1.2% of 300,000 active; Lassa virus pseudotype entry inhibition, cell reporter; calls by dose curve; tested in HEK293 cells; note: potency is the fitted concentration of half-maximal effect; % is set by controls: 0 for no effect and ±100 for the full control effect; nearly all actives have a fitted effect of over 50% in size
Shiga inhibitor = Shiga toxin inhibition; Vero cells, Shiga toxin protein synthesis inhibition reporter; inhibition, % at 38.7 µM; 9.2% of 290,000 active; AID 2315; in the data active = inhibition mostly above about 28%, no sharp cut-off; inactive = mostly below about 43%; note: 0% is about no effect
Cycloheximide cs = affects cycloheximide protein synthesis inhibition readout, counter-screen. cell reporter, cycloheximide protein synthesis inhibition counterscreen. max response, %. 12% of 300,000 active. AID 2314; in the data active = max response mostly above about 13%, no sharp cut-off; inactive = mostly below about 14%; note: read at 38.3 µM for the half of the compounds with a filed dose; 0% is about no effect
Pf growth 96h = P. falciparum growth inhibition at 96 hour, primary screen for plastid delayed-death inhibitors | P. falciparum luciferase reporter growth, 96 h | Potency, µM (doses to about 28.7 µM), for inactives: top-dose activity change, negative = inhibition, hits mostly inhibitors | 6.9% of 320,000 active; note: potency is the fitted concentration of half-maximal effect; % is set by controls: 0 for no effect and ±100 for the full control effect
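Delayed-death screen, second-generation endpoint: infected erythrocytes, 2% hematocrit, 0.05% parasitemia final; 96 hours at 37 C, 5% CO2; luciferase detection reagent; luminescence decrease equals reduced growth.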
* hit, by the source's call; ? = inconclusive; . = no result shown; [ ] = dose if it differs, or a comment. In the library only some 19% were active in any assay of this set; here they are far more common. Unless noted, calls come from the whole dose curve; as a rule, active = well fitted inhibition curve with a large enough effect; inconclusive = small, poorly fitted or top-dose-only effect, or another doubt; inactive = no such curve, though single readings can be large or run the other way.

SMILES	Marburg entry inh	Pf growth 48h	Lassa entry inh	Shiga inhibitor	Cycloheximide cs	Pf growth 96h
CCc1ccc(NC(=O)CNC(=O)[C@@H]2Cc3ccccc3CN2)cc1	.	1%	.	3	5	-26%
CNC(=S)N/N=C/c1ccc(OCC(=O)Nc2c(C)cc(C)cc2C)c(OC)c1	-11%	13µM*	-15%	-14	-2	?
CCN(C(=O)COC(=O)c1ccc2ccccc2n1)c1c(N)n(Cc2ccccc2)c(=O)[nH]c1=O	2%	34%	-10%	.	.	7%
COc1ccc(CC(=O)NCc2cccs2)cc1	-10%	20%	-16%	16	6	.
COc1ccc(OCc2nnc(SCC(=O)NC3CCCCC3)o2)cc1	7%[46.1 µM]	43%	20%	30*	10	4%
CC(C)OC(=O)c1c2nc3ccccc3nc2n2c1[nH]c(=O)c1ccccc12	-8%	0%	.	-8	-3	6.6µM*
COc1ccc(/C=C/c2nnc(NC(=O)CSc3ccc(C)cc3)s2)cc1	5%[46.1 µM]	17%	?	94*	15*	?
O=C(Nc1ccc2oc(-c3ccccc3F)nc2c1)c1ccccc1Cl	.	.	15%[46.1 µM]	.	.	.
N#Cc1c2ccccc2nc2ccccc12	.	-4%	.	-2	2	20%
C=CCS(=O)(=O)N1CCC(CCOc2ccccc2)(C(=O)OCC)CC1	?	-28%	?	2	-2	12%
Cc1ccc(NS(=O)(=O)c2ccc(C(=O)N3CCC3)cc2)cc1	-16%[46.1 µM]	?	-27%	.	.	-1%
CCC(=O)N1CCc2cc(S(=O)(=O)NCCC(=O)NCc3ccccc3Cl)ccc21	2%[46.1 µM]	2%	5%[46.1 µM]	-1	-3	8.3µM*
COc1ccc(/C=N/NC(=S)NCCc2ccccc2)cc1	.	?	.	-6	3	?
Cc1cc2c(=Cc3ccc(N(C)C)cc3)c3ccccc3n2[n+]1C	?	.	2.2µM*	.	.	.
Cc1cc(C(=O)CSc2ccc(Cl)cc2)cc(C)c1OC(=S)N(C)C	?	.	-8%	90*	36*	?
CC1=NCCN1CCNC(=O)Nc1ccc(C(C)(C)C)cc1	-9%[46.1 µM]	9%	8%[46.1 µM]	11	1	30%
Cc1ccc(S(=O)(=O)c2c(N)n(Cc3ccco3)c3nc4ccccc4nc23)cc1	?	?	?	-11	-5	10µM*
COc1ccc(/C=C2/SC(=S)N(CC(=O)O)C2=O)cc1OCc1ccc(Cl)cc1	.	?	.	42*	33*	-10%
COCCn1nnnc1CN(CCc1ccc(OC)c(OC)c1)Cc1cc2ccc(C)cc2[nH]c1=O	-16%	.	-29%	-20	-2	.
O=c1[nH]c(=S)n(CCC2=CCCCC2)c(O)c1C=NCc1cccnc1	.	2%	.	-19	-8	.
O=C(OCc1cc([N+](=O)[O-])cc2c1OCOC2)c1ccccn1	21%	8%	-2%	35	33*	48%
CC(O)CNc1nc2c(c(=O)n(C)c(=O)n2C)n1Cc1cccc(Br)c1 (stereo unspecified)	?	-17%	?	-5	-4	-12%
CCc1ccc(OCC(=O)NCc2ccco2)c(Br)c1	-22%	61%	17%	106*	40*	.
CCOC(=O)c1sc(Nc2ccc(Br)cc2)nc1C	?	?	?	89*	30*	?
Cc1c(Cl)c([N+](=O)[O-])nn1CCCC(=O)Nc1c(C)n(C)n(-c2ccccc2)c1=O	.	-1%	.	-18	-2	31%
SMILES	Marburg entry inh	Pf growth 48h	Lassa entry inh	Shiga inhibitor	Cycloheximide cs	Pf growth 96h
Nc1ncc(Br)cc1S(=O)(=O)NCCC(=O)N1CCN(c2ccccn2)CC1	?	12µM*	20%	-22	-6	6%
CC(=O)Nc1ccc2c(c1)C(C)(C)C(C)N2C (stereo unspecified)	9%[46.1 µM]	-8%	-3%[46.1 µM]	23	9	10µM*
O=C(NCCc1ccccc1)c1ccc([N+](=O)[O-])cc1	?	403%	?	56	6	?
COc1ccc(-c2nn(-c3ccccc3)cc2/C=N/N2C(=O)CSC2=S)cc1	?	.	?	27	29*	14%
COc1ccc(NC(=O)NC2CCCc3ccccc32)c(OC)c1 (stereo unspecified)	-17%[46.1 µM]	-21%	-7%[46.1 µM]	10	23	?
Nc1cc(=O)[nH]c(=O)n1CC1CC1	10%	8%	3%	-3	-3	5%
Cc1cccc2sc(N(CCCN(C)C)C(=O)CCc3ccccc3)nc12	?	?	?	-12	-5	1.9µM*
CCOC(=O)Cc1csc(NC(=O)CSc2nnc3ccccn23)n1	14%[46.1 µM]	-16%	-10%	-10	-3	?
CCN(CC)S(=O)(=O)c1ccc(C)c(C(=O)Oc2cccc(-c3cnc4ccccc4n3)c2)c1	9%	212%	?	11	4	-7%
CN(CC(=O)Nc1cccc(F)c1)C(=O)c1ccc(C(=O)c2ccccc2)cc1	?	?	3%	.	.	9.3µM*
O=C(NC1CCCC1)c1cc(-c2cccc(Cl)c2)on1	-1%[46.1 µM]	79%	?	131*	37*	?
CC(C)(C)c1csc(NC(=O)c2cccs2)n1	?	55%	?	71*	44*	?
CNC(=O)c1cc2cc(Cc3ccccc3Cl)ccc2oc1=O	-1%	-10%	?	13	-1	24%
O=C1C(Cl)=C(NCCCN2CCOCC2)C(=O)N1CCc1ccccc1	16%	12%	-3%	29	24*	?
Cc1cc(C(=O)NCCc2ccccc2)ccc1[N+](=O)[O-]	18%	188%	0%	54*	55*	81%
CCCCNC(=S)NNC(=O)c1cc(-c2ccncc2)nc2ccccc12	-16%	-3%	0%	24	19*	28%
COc1cccc(N2CCN(C(=O)c3cccn4c(=O)c5c(C)c(C)sc5nc34)CC2)c1	-9%[46.1 µM]	3%	-1%[46.1 µM]	11	8	?
CC(=O)Nc1nonc1-c1nnc(SCC(=O)Nc2ccc(C)cc2)n1-c1ccccc1	-13%[46.1 µM]	.	?	.	.	.
CC(C)N1CCC(N2CCN(C3CCCCC3)CC2CCO)CC1 (stereo unspecified)	22%[46.1 µM]	7%	-17%[46.1 µM]	-20	1	?
